The text below walks through data of the supplement of paper PMC6522484.

Experiment [1] concerns DLD1. As to the kind of experiment: cell viability (CellTiter-Glo) relative to plate median (fraction of plate median); higher = more viable cells. The following applies: 10 µM, treatment time 24 h. The method, boiled down:
(§1)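 Each value averages two independent replicates in which the well signal was normalised to the plate median (webcellHTS2, additive, without log transformation). The signal was firefly luciferase or CellTiterGlo luminescence, read on parallel plates with a Tecan F500. The cells were colorectal cancer lines with stable lentiviral TCF/Wnt firefly luciferase reporters in 384-well plates, dosed 24 h after seeding with kinase inhibitor library compounds at a final 10 µM for 24 h.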

Experiment [2] deals with HCT116. Described as above. The note with it: 10 µM; treatment time 24 h; reporter: TCF4/Wnt. Summed up:
as §1

Experiment [3] concerns SW480. The description is as above. The note with it: 10 µM; treatment time 24 h; reporter: 7TFP. The method, boiled down:
as §1

Experiment [4] concerns DLD1. As to the kind of experiment: TCF/Wnt firefly luciferase reporter signal relative to plate median (fraction of plate median); higher = higher Wnt reporter signal. The note with it: 10 µM, treatment time 24 h. Summed up: as §1
Experiment [5] deals with HCT116. The description is as above. The note with it: 10 µM; treatment time 24 h; reporter: TCF4/Wnt. Summed up: as §1
Experiment [6] relates to SW480. The experiment is described as above. The note with it: 10 µM; treatment time 24 h; reporter: 7TFP. The method, boiled down: as §1
For experiment [7], the system named is DLD1. The experiment is described as follows: cell viability (CellTiter-Glo) relative to plate median (fraction of plate median); higher = more viable cells. The following applies: 5 µM; treatment time 24 h; reporter: 7TFP. The method, boiled down: (§2)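 Luminescence, normalised well by well to the plate median, is tabulated as a mean of independent replicates. There were two replicates, run on colorectal cancer lines stably transduced with lentiviral TCF/Wnt firefly luciferase reporters and dosed with library compounds at a final 5 µM for 24 h. Readouts were firefly luciferase or CellTiterGlo on parallel plates.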
(ATP-based viability assays read luminescence as a measure of living cells.)

The subject of experiment [8] is HCT116. The experiment is described as above. The note with it: 5 µM; treatment time 24 h; reporter: TCF4/Wnt. The method, boiled down:
as §2

Experiment [9] deals with SW480. The experiment is described as above. The following applies: 5 µM; treatment time 24 h; reporter: 7TFP. The method, boiled down: as §2
The subject of experiment [10] is DLD1. As to the kind of experiment: TCF/Wnt firefly luciferase reporter signal relative to plate median (fraction of plate median); higher = higher Wnt reporter signal. The note with it: 5 µM; treatment time 24 h; reporter: 7TFP. Summed up: as §2
On the technique in general: A reporter such as luciferase makes a cellular process visible.

The subject of experiment [11] is SW480. Described as above. The note with it: 5 µM; treatment time 24 h; reporter: 7TFP. The method, boiled down:
as §2

Each structure is given as a SMILES string. ± gives the standard deviation of the averaged measurements.

Turning to `COC(=O)Nc1ccc(-c2nc(N3CCOCC3)c3cnn(C4CCN(Cc5cccnc5)CC4)c3n2)cc1`, the cell viability in experiment [1] (reporter: 7TFP) was 0.796 ± 0.069; in experiment [1] (reporter: TCF4/Wnt) it was 0.872 ± 0.036; in experiment [2], 0.759 ± 0.059; in [3] it was 1.055 ± 0.0071. Also, the “TCF/Wnt firefly luciferase reporter signal” value came to 0.372 ± 0.064 in [4] (reporter: 7TFP), 0.632 ± 0.04 in experiment [4] (reporter: TCF4/Wnt), 0.595 ± 0.068 in experiment [5] and 0.765 ± 0.066 in experiment [6].
Regarding `CC(C)n1nc(-c2ccc3oc(N)nc3c2)c2c(N)ncnc21`, the cell viability in experiment [1] (reporter: 7TFP) was 0.832 ± 0.15; in experiment [1] (reporter: TCF4/Wnt), 0.916 ± 0.016; in experiment [2], 0.624 ± 0.1; in experiment [3], 1.04 ± 0.072. In addition, the “TCF/Wnt firefly luciferase reporter signal” value in [4] (reporter: 7TFP) turned out to be 0.341 ± 0.062; in experiment [4] (reporter: TCF4/Wnt) it was 0.509 ± 0.071; in [5], 0.569 ± 0.26; in [6] it was 0.704 ± 0.15.
On to `Cc1ncc(-c2ccnc(Nc3ccc(S(C)(=O)=O)cc3)n2)n1C(C)C`, for which the cell viability was 1.25 ± 0.16 in experiment [1] (reporter: 7TFP), 1.32 ± 0.099 in experiment [1] (reporter: TCF4/Wnt), 0.766 ± 0.3 in experiment [2] and 1.47 ± 0.05 in experiment [3]. The “TCF/Wnt firefly luciferase reporter signal” value in [4] (reporter: 7TFP) was 0.499 ± 0.026; in experiment [4] (reporter: TCF4/Wnt), 0.277 ± 0.063; in experiment [5], 0.156 ± 0.042; in experiment [6] it was 0.793 ± 0.035.
Regarding `COC(=O)[C@@H]1OC(=O)C2OC23[C@@]1(C)CCC1[C@]2(C)C(C[C@@H](O)[C@]13C)C(C)(C)[C@H](OC(C)=O)C[C@@H]2OC(C)=O` (some centres not stated), the cell viability in [7] came to 1.01 ± 0.091; in experiment [8] it was 1.01 ± 0.014; in experiment [9] it was 1.01 ± 0.035. In addition, the “TCF/Wnt firefly luciferase reporter signal” value in [10] amounted to 1.1 ± 0.042; in experiment [11], 1 ± 0.11.
On to `CN1C2CCC1CC(OC(=O)C(O)c1ccccc1)C2` (configuration not stated), for which the results for the “TCF/Wnt firefly luciferase reporter signal” value in experiment [10] and in experiment [11] were 1.05 ± 0.042 and 1.12 ± 0.021, respectively.
On to `C=CC1=C(C)c2cc3[nH]c(cc4nc(cc5[nH]c(cc1n2)c(C)c5CCC(=O)O)C(CCC(=O)O)=C4C)c(C)c3C=C`, for which the cell viability in experiment [7] is 1 ± 0.028; in experiment [8], 0.964 ± 0.12; in experiment [9], 0.963 ± 0.053. Besides, the “TCF/Wnt firefly luciferase reporter signal” value stood at 0.967 ± 0.027 in experiment [10] and 0.992 ± 0.0057 in experiment [11].
On the same counts, the results for `CC(=O)NCC(=O)c1c[nH]c2ccccc12` [N-Acetyl-beta-oxotryptamin] are 1.02 ± 0.048, 0.983 ± 0.095, 0.982 ± 0.013, 1.11 ± 0.085 and 0.932 ± 0.052.
On the same counts, the results for `Cc1c(C(N)=O)cc([N+](=O)[O-])cc1[N+](=O)[O-]` are 0.985 ± 0.035, 0.926 ± 0.15, 0.981 ± 0.056, 0.9 ± 0.05 and 0.9925 ± 0.0064.
On the same counts, the results for `CC(C)=CCC[C@@H](C)[C@@H]1CC[C@]2(C)C3=C(CC[C@@]12C)[C@@]1(C)CC[C@H](O)C(C)(C)[C@@H]1CC3` are 1.015 ± 0.0071, 0.995 ± 0.021, 0.989 ± 0.016, 0.918 ± 0.23 and 1.02 ± 0.085.
`CO[C@@]1(NC(=O)CSCC#N)C(=O)N2C(C(=O)O)=C(CSc3nnnn3C)CS[C@@H]21`: the cell viability in [7] was found to be 0.998 ± 0.031; in experiment [8] it was 1.11 ± 0.057; in experiment [9], 0.9035 ± 0.0021. The figures for the “TCF/Wnt firefly luciferase reporter signal” value in experiment [10] and in experiment [11] were 0.928 ± 0.023 and 1.02, respectively.
Turning to `COc1ccc(-c2ccc3c(N4CCOC[C@@H]4C)nc(N4CCOC[C@@H]4C)nc3n2)cc1CO`, the cell viability in experiment [1] (reporter: 7TFP) was 0.94 ± 0.14; in experiment [1] (reporter: TCF4/Wnt), 0.921 ± 0.033; in experiment [2], 0.823 ± 0.12; in [3], 1.17 ± 0.099. The “TCF/Wnt firefly luciferase reporter signal” value was 0.34 ± 0.042 in experiment [4] (reporter: 7TFP), 0.4795 ± 0.0021 in experiment [4] (reporter: TCF4/Wnt), 0.567 ± 0.08 in [5] and 0.829 ± 0.035 in experiment [6].
Regarding `CCCN(CCC)S(=O)(=O)c1ccc(C(=O)O)cc1`, the cell viability in [7] is 1.03 ± 0.054; in experiment [8], 1.1 ± 0.078; in experiment [9], 1.1 ± 0.078. For the same compound, the “TCF/Wnt firefly luciferase reporter signal” value in experiment [10] was determined as 1.12 ± 0.21; in experiment [11], 1.115 ± 0.0071.
`O=C(Nc1c[nH]nc1-c1nc2ccc(CN3CCOCC3)cc2[nH]1)NC1CC1`: the cell viability is 0.842 ± 0.038 in [1] (reporter: 7TFP), 0.817 ± 0.022 in experiment [1] (reporter: TCF4/Wnt), 0.566 ± 0.1 in experiment [2] and 1.02 ± 0.14 in experiment [3]. The “TCF/Wnt firefly luciferase reporter signal” value in experiment [4] (reporter: 7TFP) stood at 0.865 ± 0.018; in experiment [4] (reporter: TCF4/Wnt) it was 1.575 ± 0.0071; in [5], 0.189 ± 0.0099; in experiment [6], 0.84 ± 0.052.
As to `CC(=O)c1ccc2c(c1)N(CCCN(C)C)c1ccccc1S2`, the cell viability was 0.976 ± 0.048 in [7], 0.931 ± 0.037 in experiment [8] and 0.964 ± 0.016 in experiment [9]. For the same compound, the “TCF/Wnt firefly luciferase reporter signal” value was found to be 1.06 ± 0.2 in [10] and 0.913 ± 0.12 in experiment [11].
With `CC(=O)N[C@@H](CC(=O)c1ccccc1N)C(=O)O` [N-Acetyl-kynurenine], the cell viability amounted to 1.09 ± 0.12 in experiment [7], 1.12 ± 0.11 in [8] and 1.01 ± 0.044 in [9]. The results for the “TCF/Wnt firefly luciferase reporter signal” value in experiment [10] and in experiment [11] were 0.859 ± 0.17 and 1.05 ± 0.078, respectively.
